# Records with an inconclusive call do not appear. Activity calls are given as the source filed them. Rule for the calls: active = hit-call score of the fitted dose curve at least 0.9, where 1 is the maximum; inconclusive = response in the unintended direction; inactive = score below 0.9.
# Molecular target: human Retinoic Acid Receptor beta (RARb), RARB (gene 5915) (UniProt P10826)
# Test: ATG_RARb_TRANS: Attagene TRANS-FACTORIAL HepG2 Assay for human Retinoic Acid Receptor beta (AID 2283004)
# Protocol: ATG_TRANS is a cell-based, multiplexed-readout assay that uses HepG2, a human liver cell line, with measurements taken at 24 hours after chemical dosing in a 24-well plate.ATG_RARb_TRANS is one of 30 assay component(s) measured or calculated from the ATG_TRANS assay. It is designed to make measurements of mRNA induction, a form of inducible reporter, as detected with fluorescence intensity signals by Reverse transcription polymerase chain reaction (RT-PCR) and Capillary electrophoresis technology.Data from the assay component ATG_RARb_TRANS was analyzed into 1 assay endpoint. This assay endpoint, ATG_RARb_TRANS, was analyzed in the positive analysis fitting direction relative to DMSO as the negative control and baseline of activity. Using a type of inducible reporter, measures of mRNA for gain-of-signal activity can be used to understand the reporter gene at the transcription factor-level as they relate to the gene RARB. Furthermore, this assay endpoint can be referred to as a primary readout, because this assay has produced multiple assay endpoints where this one serves a reporter gene function. To generalize the intended target to other relatable targets, this assay endpoint is annotated to the nuclear receptor intended target family, where the subfamily is non-steroidal.
# Human liver HepG2 cells are transiently transfected with multiple reporter transcription units (MRTUs) in 6-well plates using FuGene 6 reagent (Roche; 3 ml FuGene/1 mg DNA). The MRTU constructs are regulated by a cis-regulating element (promoter). […] A major difference between the CIS and TRANS system is that in CIS activities of endogenous TFs are measured, whereas the TRANS assay evaluates changes in activities of exogenous, chimeric NR-Gal4 proteins. […] At the end of 24 hour incubation, total RNA was isolated using TriZol reagent (Invitrogen). The isolated RNA is then reverse-transcribed using oligo(dT) primer and Mo-MLV reverse transcriptase (Invitrogen) with DNAse I (Ambion) treatment for 30 min. The one-tenth of the produced cDNA was amplified by PCR using Taq DNA polymerase (Invitrogen) and two reporter sequence-specific primers. The PCR products were fluorescently labeled by primer extension with 6-arboxyfluorescein (6-FAM) 5'-labeled reporter sequence-specific primer (2 min at 95 C, 20 s at 68 C and 10 min at 72 C) and these products were digested with 5U of HpaI (New England Biolabs) for 2h at 37 C. The fragments were purified using Qiaquick PCR columns (Qiagen), analyzed on an ABI 3130xL genetic analyzer (Applied Biosystems) with peak positions identified by using a set of X-rhodamine (ROX)-labeled MapMarker1000 molecular weight standards (BioVentures). The raw capillary electrophoresis data was processed using Attagraph software (Attagene).
# Sequence of human Retinoic Acid Receptor beta (RARb), RARB (gene 5915) (P10826 whole entry, looked up): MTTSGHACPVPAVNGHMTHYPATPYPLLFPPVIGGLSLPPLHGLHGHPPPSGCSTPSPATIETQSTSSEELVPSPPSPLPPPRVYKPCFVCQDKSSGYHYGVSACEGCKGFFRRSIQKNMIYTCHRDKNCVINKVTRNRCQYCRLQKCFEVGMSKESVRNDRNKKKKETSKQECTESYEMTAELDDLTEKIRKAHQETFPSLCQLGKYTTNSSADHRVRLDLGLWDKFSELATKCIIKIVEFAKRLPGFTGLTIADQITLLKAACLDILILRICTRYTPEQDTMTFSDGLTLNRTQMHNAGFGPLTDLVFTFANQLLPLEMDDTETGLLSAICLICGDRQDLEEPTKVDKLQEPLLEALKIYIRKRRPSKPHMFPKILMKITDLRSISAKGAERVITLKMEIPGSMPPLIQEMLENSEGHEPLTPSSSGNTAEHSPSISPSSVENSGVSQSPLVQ
row,Compound,outcome
1,CC(C1CC1)C(O)(Cn1cncn1)c1ccc(Cl)cc1 (stereo not given),inactive
2,CCOP(=O)(SC(C)CC)N1CCSC1=O (stereo not given),inactive
3,Nc1nc(N)nc(NC2CC2)n1,inactive
4,COP(=O)(OC)C(O)C(Cl)(Cl)Cl (stereo not given),inactive
5,CCCOCC(=Nc1ccc(Cl)cc1C(F)(F)F)n1ccnc1,inactive
6,CCOP(=O)(NC(C)C)Oc1ccc(SC)c(C)c1 (stereo not given),inactive
7,CCc1cccc(C)c1N(C(=O)CCl)C(C)COC (stereo not given),inactive
8,C=C(C)[C@H]1Cc2c(ccc3c2O[C@@H]2COc4cc(OC)c(OC)cc4[C@@H]2C3=O)O1,inactive
9,CCCCSP(=O)(SCCCC)SCCCC,inactive
10,O=C(O)c1cc(Oc2ccc(C(F)(F)F)cc2Cl)ccc1[N+](=O)[O-],inactive
11,CSc1nnc(C(C)(C)C)c(=O)n1N,inactive
12,Nc1c(Cl)cc([N+](=O)[O-])cc1Cl,inactive
13,CCOC(=O)CC(SP(=O)(OC)OC)C(=O)OCC (stereo not given),inactive
14,C#CCC1=C(C)C(OC(=O)C2C(C=C(C)C)C2(C)C)CC1=O (stereo not given),inactive
15,CCOC(=O)COc1cc(-c2nn(C)c(OC(F)F)c2Cl)c(F)cc1Cl,inactive
16,C[N+]1(C)CCCCC1,inactive
17,COc1cccc(C(=O)NN(C(=O)c2cc(C)cc(C)c2)C(C)(C)C)c1C,inactive
18,CN(C)C(=O)Nc1cccc(C(F)(F)F)c1,inactive

row,Compound,outcome
1,CCc1cnc(C2=NC(C)(C(C)C)C(=O)N2)c(C(=O)O)c1 (stereo not given),inactive
2,FC(F)C(F)(F)OCC(Cn1cncn1)c1ccc(Cl)cc1Cl (stereo not given),inactive
3,CNc1cnn(-c2cccc(C(F)(F)F)c2)c(=O)c1Cl,inactive
4,CCCCN(CC)c1c([N+](=O)[O-])cc(C(F)(F)F)cc1[N+](=O)[O-],inactive
5,CCOP(=S)(OCC)OC(Cl)C(Cl)(Cl)Cl (stereo not given),inactive
6,CSc1nc(NC(C)C)nc(NC(C)C)n1,inactive
7,CON=C(C(=O)OC)c1ccccc1CON=C(C)c1cccc(C(F)(F)F)c1,inactive
8,O=[N+]([O-])c1cc(C(F)(F)F)c(Cl)c([N+](=O)[O-])c1Nc1ncc(C(F)(F)F)cc1Cl,inactive
9,S=C1NCCN1,inactive
10,CCOP(=S)(OCC)Oc1ccc2c(C)c(Cl)c(=O)oc2c1,inactive
11,CCCSP(=O)(OCC)Oc1ccc(Br)cc1Cl (stereo not given),inactive
12,CCOP(=S)(OCC)SCCSCC,inactive
13,CC(C)N(C(=O)SCC(Cl)=C(Cl)Cl)C(C)C,inactive
14,CCCSP(=O)(OCC)SCCC,inactive
15,CN1COCN(Cc2cnc(Cl)s2)C1=N[N+](=O)[O-],inactive
16,CCC(=O)Nc1ccc(Cl)c(Cl)c1,inactive
17,N#CSCSC#N,inactive

# Source: PubChem BioAssay (EPA / NIEHS)
